Measurements: PubChem BioAssay (EPA / NIEHS)
Results filed as inconclusive are left out. Calls of active or inactive are those of the source. How the source made its calls: active means hit-call score of the fitted dose curve at least 0.9, where 1 is the maximum; inconclusive means response in the unintended direction; inactive means score below 0.9.

Experiments:
[1] = biological target: human Serotonin, 5-Hydroxytryptamine Receptor 7 (5HT7), HTR7 (gene 3363) (UniProt P34969); test: NVS_GPCR_h5HT7: NovaScreen (NVS) G Protein-Coupled Receptor Assay for human Serotonin, 5-Hydroxytryptamine Receptor 7 (5HT7) (AID 2283255);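 further: hits reduce specific radioligand binding relative to DMSO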
human Serotonin, 5-Hydroxytryptamine Receptor 7 (5HT7), HTR7 (gene 3363), sequence (P34969 whole entry, looked up): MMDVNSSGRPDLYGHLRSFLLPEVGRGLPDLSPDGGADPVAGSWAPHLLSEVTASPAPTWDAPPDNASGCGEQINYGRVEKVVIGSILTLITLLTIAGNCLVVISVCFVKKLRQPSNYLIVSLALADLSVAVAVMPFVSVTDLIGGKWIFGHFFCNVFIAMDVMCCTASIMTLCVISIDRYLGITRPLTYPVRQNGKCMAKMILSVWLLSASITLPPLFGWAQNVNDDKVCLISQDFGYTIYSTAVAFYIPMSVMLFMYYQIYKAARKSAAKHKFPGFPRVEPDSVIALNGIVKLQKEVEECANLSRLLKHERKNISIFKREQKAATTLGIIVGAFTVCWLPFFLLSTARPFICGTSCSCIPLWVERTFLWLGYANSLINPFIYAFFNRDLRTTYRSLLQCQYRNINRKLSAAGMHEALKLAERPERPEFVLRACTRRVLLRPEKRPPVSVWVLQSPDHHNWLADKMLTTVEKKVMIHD
In short: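 Radioligand displacement on membranes from CHO cells expressing human 5HT7, 1 h incubation, filter-based scintillation counting. Primary screen used a single 25 uM concentration in duplicate; actives were followed up in concentration series.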

[2] = biological target: human Serotonin, 5-Hydroxytryptamine Receptor 5A (5HT5A), HTR5A (gene 3361) (UniProt P47898); test: NVS_GPCR_h5HT5A: NovaScreen (NVS) G Protein-Coupled Receptor Assay for human Serotonin, 5-Hydroxytryptamine Receptor 5A (5HT5A) (AID 2283251)
human Serotonin, 5-Hydroxytryptamine Receptor 5A (5HT5A), HTR5A (gene 3361), sequence (P47898 whole entry, looked up): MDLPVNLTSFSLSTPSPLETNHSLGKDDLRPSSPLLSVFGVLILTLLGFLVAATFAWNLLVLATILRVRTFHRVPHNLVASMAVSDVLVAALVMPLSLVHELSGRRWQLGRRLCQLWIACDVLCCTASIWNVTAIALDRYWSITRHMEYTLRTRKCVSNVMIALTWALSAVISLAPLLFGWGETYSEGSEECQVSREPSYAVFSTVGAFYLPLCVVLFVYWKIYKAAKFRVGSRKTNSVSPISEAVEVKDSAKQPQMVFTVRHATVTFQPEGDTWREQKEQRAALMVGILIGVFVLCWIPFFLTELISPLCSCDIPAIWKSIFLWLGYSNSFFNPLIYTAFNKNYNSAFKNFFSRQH
In short: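 Cell-free radioligand displacement binding on HEK293-derived membrane protein, 1 h incubation, filter-based scintillation counting. Primary screen in duplicate at 25 uM, actives followed in concentration series; loss of signal fitted versus DMSO.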

[3] = biological target: human Serotonin, 5-Hydroxytryptamine Receptor 6 (5HT6), HTR6 (gene 3362) (UniProt P50406); test: NVS_GPCR_h5HT6: NovaScreen (NVS) G Protein-Coupled Receptor Assay for human Serotonin, 5-Hydroxytryptamine Receptor 6 (5HT6) (AID 2283253)
human Serotonin, 5-Hydroxytryptamine Receptor 6 (5HT6), HTR6 (gene 3362), sequence (P50406 whole entry, looked up): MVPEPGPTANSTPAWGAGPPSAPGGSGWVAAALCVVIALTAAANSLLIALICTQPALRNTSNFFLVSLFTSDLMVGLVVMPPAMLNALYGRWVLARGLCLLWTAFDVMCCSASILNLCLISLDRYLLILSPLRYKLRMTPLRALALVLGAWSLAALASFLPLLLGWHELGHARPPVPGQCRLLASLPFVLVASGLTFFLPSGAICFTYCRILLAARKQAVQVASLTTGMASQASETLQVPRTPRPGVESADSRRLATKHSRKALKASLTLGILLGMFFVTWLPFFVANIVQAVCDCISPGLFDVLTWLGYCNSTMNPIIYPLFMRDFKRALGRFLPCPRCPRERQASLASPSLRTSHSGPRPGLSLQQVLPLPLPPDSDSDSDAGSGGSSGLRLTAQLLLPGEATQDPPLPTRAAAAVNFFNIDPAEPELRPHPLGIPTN
In short: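 Radioligand binding to 5HT6 in HEK293-derived membranes, cell-free, 1 h after dosing; bound ligand measured by filter-based scintillation counting. Primary screen in duplicate at 25 uM; actives retested in concentration series.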

[4] = biological target: human Adenosine A1 Receptor (AdoRA1), ADORA1 (gene 134) (UniProt P30542); test: NVS_GPCR_hAdoRA1: NovaScreen (NVS) G Protein-Coupled Receptor Assay for human Adenosine A1 Receptor (AdoRA1) (AID 2283254)
human Adenosine A1 Receptor (AdoRA1), ADORA1 (gene 134), sequence (P30542 whole entry, looked up): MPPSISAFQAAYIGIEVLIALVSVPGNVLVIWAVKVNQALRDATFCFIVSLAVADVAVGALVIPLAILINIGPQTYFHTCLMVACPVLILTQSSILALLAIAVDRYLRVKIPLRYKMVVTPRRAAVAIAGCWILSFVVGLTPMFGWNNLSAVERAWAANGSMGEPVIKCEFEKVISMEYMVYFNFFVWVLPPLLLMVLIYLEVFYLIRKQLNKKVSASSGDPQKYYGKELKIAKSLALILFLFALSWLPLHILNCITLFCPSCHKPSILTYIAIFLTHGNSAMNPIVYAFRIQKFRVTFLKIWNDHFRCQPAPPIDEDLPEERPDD
In short: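 Radioligand binding was run on human cortical membranes, cell-free, with filter-based scintillation counting 1 h after dosing. The primary screen was duplicate at 25 uM, followed by concentration series. Signal loss versus DMSO was fitted positive-direction.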

[5] = biological target: human Adenosine A2a Receptor (AdoRA2a), ADORA2A (gene 135) (UniProt P29274); test: NVS_GPCR_hAdoRA2a: NovaScreen (NVS) G Protein-Coupled Receptor Assay for human Adenosine A2a Receptor (AdoRA2a) (AID 2283256)
In short: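 Radioligand displacement on HEK293-derived membrane protein, cell-free; filter-based scintillation counting 1.5 hours after dosing, loss of signal vs DMSO. Single-point duplicate screen at 25 uM, actives retested in concentration series.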

[6] = biological target: human Adrenergic, Alpha 2c Receptor (Adra2C), ADRA2C (gene 152) (UniProt P18825); test: NVS_GPCR_hAdra2C: NovaScreen (NVS) G Protein-Coupled Receptor Assay for human Adrenergic, Alpha 2c Receptor (Adra2C) (AID 2283259)
human Adrenergic, Alpha 2c Receptor (Adra2C), ADRA2C (gene 152), sequence (P18825 whole entry, looked up): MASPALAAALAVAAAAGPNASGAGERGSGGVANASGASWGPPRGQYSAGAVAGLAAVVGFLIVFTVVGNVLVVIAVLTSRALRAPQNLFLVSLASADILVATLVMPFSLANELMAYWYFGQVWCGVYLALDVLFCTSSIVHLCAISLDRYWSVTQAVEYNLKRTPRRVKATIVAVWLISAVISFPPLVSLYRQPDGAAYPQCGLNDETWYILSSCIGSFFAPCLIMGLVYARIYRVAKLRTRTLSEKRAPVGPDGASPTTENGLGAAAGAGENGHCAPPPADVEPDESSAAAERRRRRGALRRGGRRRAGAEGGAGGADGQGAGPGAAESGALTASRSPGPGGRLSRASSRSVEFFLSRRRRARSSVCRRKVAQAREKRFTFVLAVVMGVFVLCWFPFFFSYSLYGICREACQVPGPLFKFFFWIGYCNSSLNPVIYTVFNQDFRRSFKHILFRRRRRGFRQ
In short: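 Radioligand binding on Sf9-expressed receptor membranes, 1 h after chemical dosing, filter-based scintillation read-out. Loss of binding fitted positively versus DMSO; primary duplicate screen at 25 uM, actives retested in concentration series.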

[7] = biological target: human Dopamine Receptor D4.4 (DRD4.4), DRD4 (gene 1815) (UniProt P21917); test: NVS_GPCR_hDRD4.4: NovaScreen (NVS) G Protein-Coupled Receptor Assay for human Dopamine Receptor D4.4 (DRD4.4) (AID 2283264)
human Dopamine Receptor D4.4 (DRD4.4), DRD4 (gene 1815), sequence (P21917 whole entry, looked up): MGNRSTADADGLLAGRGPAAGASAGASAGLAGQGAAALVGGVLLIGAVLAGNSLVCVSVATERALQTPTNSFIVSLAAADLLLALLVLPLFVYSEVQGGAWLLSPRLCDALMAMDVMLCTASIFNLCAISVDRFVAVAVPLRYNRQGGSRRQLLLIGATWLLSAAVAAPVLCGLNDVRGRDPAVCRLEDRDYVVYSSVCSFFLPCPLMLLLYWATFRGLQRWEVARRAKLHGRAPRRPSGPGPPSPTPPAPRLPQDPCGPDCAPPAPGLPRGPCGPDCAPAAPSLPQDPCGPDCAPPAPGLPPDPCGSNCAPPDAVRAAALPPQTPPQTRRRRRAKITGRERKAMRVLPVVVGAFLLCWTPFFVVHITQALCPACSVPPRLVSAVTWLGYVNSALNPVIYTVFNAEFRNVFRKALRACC
In short: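 Radioligand displacement on human DRD4.4 from CHO-derived membranes, 1 hour incubation, bound counts read by filtration and scintillation. Primary screen in duplicate at 25 uM; actives followed up in concentration series.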

[8] = biological target: human Dopamine Receptor D2 (DRD2), DRD2 (gene 1813) (UniProt P14416); test: NVS_GPCR_hDRD2s: NovaScreen (NVS) G Protein-Coupled Receptor Assay for human Dopamine Receptor D2 (DRD2) (AID 2283266)
human Dopamine Receptor D2 (DRD2), DRD2 (gene 1813), sequence (P14416 whole entry, looked up): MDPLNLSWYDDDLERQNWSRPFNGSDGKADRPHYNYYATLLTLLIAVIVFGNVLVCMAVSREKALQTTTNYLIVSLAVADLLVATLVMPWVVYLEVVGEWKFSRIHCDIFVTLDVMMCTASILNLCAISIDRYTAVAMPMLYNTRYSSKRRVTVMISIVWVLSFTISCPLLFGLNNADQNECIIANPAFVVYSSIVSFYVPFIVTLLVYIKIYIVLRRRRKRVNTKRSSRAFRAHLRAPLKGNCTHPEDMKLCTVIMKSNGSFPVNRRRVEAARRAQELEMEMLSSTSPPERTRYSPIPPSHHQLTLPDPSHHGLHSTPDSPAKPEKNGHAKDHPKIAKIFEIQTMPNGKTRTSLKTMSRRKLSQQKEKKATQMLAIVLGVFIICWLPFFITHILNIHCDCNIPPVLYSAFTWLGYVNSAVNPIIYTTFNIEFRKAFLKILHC
In short: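 Radioligand displacement used human DRD2 membranes extracted from CHO cells and was read by filter-based scintillation counting after 1.5 hours. Primary screening was in duplicate at 25 uM. Loss of signal versus DMSO was fitted, with concentration series in follow-up.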

[9] = biological target: D(1A) dopamine receptor (Homo sapiens) (UniProt P21728); test: NVS_GPCR_hDRD1: NovaScreen (NVS) G Protein-Coupled Receptor Assay for human Dopamine Receptor D1 (DRD1) (AID 2283269)
D(1A) dopamine receptor (Homo sapiens), sequence (P21728 whole entry, looked up): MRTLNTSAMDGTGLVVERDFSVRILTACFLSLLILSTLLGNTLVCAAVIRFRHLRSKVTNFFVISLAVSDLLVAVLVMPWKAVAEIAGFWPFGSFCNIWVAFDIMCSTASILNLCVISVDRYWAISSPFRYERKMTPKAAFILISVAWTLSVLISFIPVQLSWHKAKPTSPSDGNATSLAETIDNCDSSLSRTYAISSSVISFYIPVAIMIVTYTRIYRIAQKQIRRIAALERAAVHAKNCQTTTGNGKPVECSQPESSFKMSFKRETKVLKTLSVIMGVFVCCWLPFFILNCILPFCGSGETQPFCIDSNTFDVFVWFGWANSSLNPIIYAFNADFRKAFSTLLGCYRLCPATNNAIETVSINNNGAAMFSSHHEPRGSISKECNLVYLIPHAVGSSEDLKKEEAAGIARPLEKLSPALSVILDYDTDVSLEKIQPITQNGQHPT
In short: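 Radioligand displacement binding on membranes/protein extracted from HEK293 expressing human D1, cell-free; read 1 h after dosing by filter-based scintillation counting. Primary screen in duplicate at 25 uM, actives followed up in concentration series; signal loss versus DMSO baseline.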

[10] = biological target: human Endothelin Receptor Type A (ETA), EDNRA (gene 1909) (UniProt P25101); test: NVS_GPCR_hETA: NovaScreen (NVS) G Protein-Coupled Receptor Assay for human Endothelin Receptor Type A (ETA) (AID 2283265)
In short: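 Cell-free radioligand displacement using SH-SY5Y-derived protein, 3 h incubation, filter-based scintillation counting. Primary screen in duplicate at 25 uM; actives then run in concentration-response up to 50 uM; loss of binding fitted versus DMSO.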

[11] = biological target: guinea pig Opioid, Kappa 1 Receptor (OpiateK), OPRK1 (gene 100135587) (UniProt P41144); test: NVS_GPCR_gOpiateK: NovaScreen (NVS) G Protein-Coupled Receptor Assay for guinea pig Opioid, Kappa 1 Receptor (OpiateK) (AID 2283252);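 further: radioligand displacement from kappa opioid receptor in guinea pig cerebellar membranes; active means reduced radioligand binding relative to DMSO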
guinea pig Opioid, Kappa 1 Receptor (OpiateK), OPRK1 (gene 100135587), sequence (P41144 whole entry, looked up): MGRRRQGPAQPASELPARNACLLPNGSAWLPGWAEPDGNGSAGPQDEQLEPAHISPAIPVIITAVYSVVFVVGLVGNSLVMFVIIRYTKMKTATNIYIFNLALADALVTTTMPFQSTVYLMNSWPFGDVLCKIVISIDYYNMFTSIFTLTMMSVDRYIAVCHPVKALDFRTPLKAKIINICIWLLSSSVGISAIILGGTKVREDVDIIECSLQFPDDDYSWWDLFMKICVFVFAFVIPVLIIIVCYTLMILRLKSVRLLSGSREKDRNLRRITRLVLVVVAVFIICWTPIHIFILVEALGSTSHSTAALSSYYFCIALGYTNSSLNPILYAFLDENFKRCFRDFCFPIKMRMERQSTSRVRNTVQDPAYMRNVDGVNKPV
In short: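 Guinea pig cerebellar membranes, radioligand displacement with filter-based scintillation counting, 2 h after dosing. Primary screen single concentration 25 uM in duplicate; actives retested in concentration series; loss of binding fitted versus DMSO.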

[12] = biological target: Muscarinic acetylcholine receptor M1 (Homo sapiens) (UniProt P11229); test: NVS_GPCR_hM1: NovaScreen (NVS) G Protein-Coupled Receptor Assay for human Muscarinic, M1 Receptor (AID 2283270)
Muscarinic acetylcholine receptor M1 (Homo sapiens), sequence (P11229 whole entry, looked up): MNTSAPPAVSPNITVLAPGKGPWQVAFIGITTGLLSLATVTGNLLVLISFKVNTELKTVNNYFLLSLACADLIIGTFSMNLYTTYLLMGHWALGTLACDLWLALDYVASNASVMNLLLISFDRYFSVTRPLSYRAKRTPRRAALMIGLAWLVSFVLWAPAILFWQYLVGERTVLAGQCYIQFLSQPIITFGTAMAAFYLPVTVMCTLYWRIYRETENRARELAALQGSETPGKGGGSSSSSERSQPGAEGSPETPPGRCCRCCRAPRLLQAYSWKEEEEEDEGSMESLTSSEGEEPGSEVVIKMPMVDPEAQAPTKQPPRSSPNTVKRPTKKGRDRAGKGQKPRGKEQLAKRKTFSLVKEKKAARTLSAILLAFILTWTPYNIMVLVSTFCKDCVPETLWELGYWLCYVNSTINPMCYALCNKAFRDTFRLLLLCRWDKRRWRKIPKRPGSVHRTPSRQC
In short: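 Cell-free radioligand displacement using membrane protein extracted from CHO cells, read by filter-based scintillation counting 1 h after dosing. Loss of bound signal fitted versus DMSO; primary screen single concentration 25 uM in duplicate, actives followed by concentration series.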

[13] = biological target: human Endothelin Receptor Type B (ETB), EDNRB (gene 1910) (UniProt P24530); test: NVS_GPCR_hETB: NovaScreen (NVS) G Protein-Coupled Receptor Assay for human Endothelin Receptor Type B (ETB) (AID 2283267)
In short: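 Human astrocytoma cell membranes; radioligand competitive binding read by filter scintillation counting 4 hours after dosing. Single-concentration duplicate screen at 25 uM, then singleton concentration-response up to 50 uM; loss of signal versus DMSO.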

[14] = biological target: Type-1 angiotensin II receptor (Homo sapiens) (UniProt P30556); test: NVS_GPCR_hAT1: NovaScreen (NVS) G Protein-Coupled Receptor Assay for human Angiotensin II receptor type 1 (AT1) (AID 2283263)
In short: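 Membranes from KAN-TS cells; radioligand competitive displacement, 3 h, filtration and scintillation counting. Single-point duplicate screen at 25 uM, then concentration-response up to 50 uM for hits; loss of signal fitted versus DMSO.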

[15] = biological target: human Adrenergic, Alpha 2A Receptor (Adra2A), ADRA2A (gene 150) (UniProt P08913); test: NVS_GPCR_hAdra2A: NovaScreen (NVS) G Protein-Coupled Receptor Assay for human Adrenergic, Alpha 2A Receptor (Adra2A) (AID 2283257)
human Adrenergic, Alpha 2A Receptor (Adra2A), ADRA2A (gene 150), sequence (P08913 whole entry, looked up): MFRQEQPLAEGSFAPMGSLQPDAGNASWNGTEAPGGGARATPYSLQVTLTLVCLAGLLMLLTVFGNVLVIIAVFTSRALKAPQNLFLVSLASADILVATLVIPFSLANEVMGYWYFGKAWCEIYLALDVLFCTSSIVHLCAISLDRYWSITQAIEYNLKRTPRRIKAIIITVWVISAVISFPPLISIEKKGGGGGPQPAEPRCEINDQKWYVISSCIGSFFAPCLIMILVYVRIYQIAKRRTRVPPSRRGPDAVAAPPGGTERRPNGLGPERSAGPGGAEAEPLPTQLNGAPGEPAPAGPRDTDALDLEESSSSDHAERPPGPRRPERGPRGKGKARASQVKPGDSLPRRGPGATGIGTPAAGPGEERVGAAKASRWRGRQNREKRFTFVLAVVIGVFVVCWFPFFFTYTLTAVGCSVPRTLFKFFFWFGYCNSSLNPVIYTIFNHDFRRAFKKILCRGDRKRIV
In short: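 Radioligand filter-binding was run on HT29-derived membranes, cell-free, read by scintillation counting 1 h after dosing. Primary screening was in duplicate at 25 uM, with concentration series in follow-up. Loss of signal versus DMSO indicates displacement.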

[16] = biological target: human Adrenergic, Beta 1 Receptor (Adrb1), ADRB1 (gene 153) (UniProt P08588); test: NVS_GPCR_hAdrb1: NovaScreen (NVS) G Protein-Coupled Receptor Assay for human Adrenergic, Beta 1 Receptor (Adrb1) (AID 2283258)
In short: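 Cell-free radioligand displacement on receptor from human neuroepithelioma cells; 2 h after dosing, filter-based scintillation counting. Primary screen in duplicate at 25 uM, actives retested in concentration series; loss of signal vs DMSO baseline.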

[17] = biological target: Beta-2 adrenergic receptor (Homo sapiens) (UniProt P07550); test: NVS_GPCR_hAdrb2: NovaScreen (NVS) G Protein-Coupled Receptor Assay for human Adrenergic, Beta 2 Receptor (Adrb2) (AID 2283261)
In short: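 Filter-based radioligand binding using receptor prepared from CHO cells, 1 h incubation, scintillation counting. Primary screen in duplicate at 25 uM, actives retested in concentration series; loss of binding relative to DMSO.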

[18] = biological target: human Adrenergic, Beta 3 Receptor (Adrb3), ADRB3 (gene 155) (UniProt P13945); test: NVS_GPCR_hAdrb3: NovaScreen (NVS) G Protein-Coupled Receptor Assay for human Adrenergic, Beta 3 Receptor (Adrb3) (AID 2283262)
In short: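 Membranes from SK-N-MC cells pretreated with isoproterenol and 8-bromo-cAMP were used in a radioligand competitive displacement binding assay. Binding was read by filter-based scintillation counting 1 hour after dosing. Primary screening was in duplicate at 25 uM, with concentration series in follow-up.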

[19] = biological target: human Histamine 1 Receptor (H1), HRH1 (gene 3269) (UniProt P35367); test: NVS_GPCR_hH1: NovaScreen (NVS) G Protein-Coupled Receptor Assay for human Histamine 1 Receptor (H1) (AID 2283268)
In short: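 Cell-free radioligand displacement at human H1 receptor, 1 h, filter scintillation counting; primary screen 25 uM in duplicate, hits in concentration series; loss of binding fitted vs DMSO.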

Measured: AC50

Oc1cccc(O)c1
inactive: [1]

CCC(=C(c1ccc(O)cc1)c1ccc(OCCN(C)C)cc1)c1ccccc1
inactive: [7]
active: [2] 3.32 µM | [3] 1.74 µM | [4] 2.12 µM | [1] 5.49 µM | [5] 3.08 µM | [6] 4.42 µM | [8] 0.647 µM | [9] 1.71 µM

CC(C)(C)c1ccc(O)c(C(C)(C)C)c1
inactive: [5] | [10]

CCCCCCCC(=O)O
inactive: [11] | [4] | [12]

CC#C[C@]1(O)CC[C@H]2[C@@H]3CCC4=CC(=O)CCC4=C3[C@@H](c3ccc(N(C)C)cc3)C[C@@]21C
inactive: [4] | [5]
active: [1] 23.7 µM

C#C[C@]1(O)CC[C@H]2[C@@H]3CCC4=CC(=O)CC[C@@H]4[C@H]3CC[C@@]21C
inactive: [11] | [13]

O=C(O)Cc1cc(I)c(Oc2cc(I)c(O)c(I)c2)c(I)c1
active: [1] 5.26 µM
inactive: [2] | [4] | [14]

CCCCCCCCCCCCCC[N+](C)(C)C
active: [9] 4.57 µM

CCCCCCC(=O)O
inactive: [15]

CCCOc1sc(C(=O)N2CCC(c3cc(CN)ccc3F)CC2)c(C)c1Br
active: [2] 15.1 µM | [3] 8.41 µM | [4] 17.2 µM | [1] 5.09 µM | [15] 4.12 µM | [16] 15.2 µM | [6] 8.34 µM | [17] 7.53 µM | [18] 33.5 µM | [7] 16.9 µM | [8] 9.42 µM | [19] 18.2 µM | [9] 3.56 µM | [12] 8.67 µM
inactive: [11]

CN1CCN(c2ccccc2/C=C2\SCCN(c3ccc(Cl)c(Cl)c3)C2=O)CC1
active: [2] 0.302 µM | [11] 3.39 µM | [3] 1.45 µM | [1] 0.0142 µM | [16] 3.51 µM | [17] 0.199 µM

CCCOC(=O)c1ccc(O)cc1
active: [4] 11.8 µM

CC(=O)CC(C)(C)O
inactive: [18] | [13]

CCN(CC)CCNc1ccc(CNC=O)c2sc3ccc(OC)cc3c(=O)c12
active: [2] 4.96 µM | [11] 25 µM | [4] 3.34 µM | [5] 5.28 µM | [6] 14.6 µM | [17] 28.3 µM | [8] 18.8 µM | [19] 7.5 µM | [9] 7.31 µM | [12] 4.7 µM
inactive: [1] | [15]

CC1=C(/C=C/C(C)=C/C=C/C(C)=C/C(=O)O)C(C)(C)CCC1
active: [7] 1.8 µM

Oc1cc2ccccc2c2ccccc12
inactive: [5]
